HTT cytoprotect: protects HTT-Q103 PC12 cells, measured by ATP; Potency, µM (doses to about 56.4 µM), without a hit: cytoprotection (ATP increase), hits mostly activators; AID 1471; PC12 HTT-Q103 induced, cytoprotection, ATP luminescence, 40 h; actives 0.14% (n = 230,000); also: potency is read from the fitted curve at half-maximal effect; % of control where 0% means no effect; nearly all actives have a fitted effect of over 45% in size
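Compounds added alongside 100 nM tebufenozide, which induces toxic Q103 huntingtin exon 1-GFP in stable PC12 cells; surviving cells quantified by luminescent ATP measurement. Medium: phenol red-free DMEM, 5% equine and 5% calf serum.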
HTT aggregate: mutant huntingtin aggregation inhibition. PC12 HttQ103-GFP aggregates, Acumen cytometry, 40 h. Potency, µM (highest dose often 46.1 µM), inactives show at the top dose activity change, negative = inhibition, usual class: inhibitors. actives 1.1% (n = 220,000); also: potency is read from the fitted curve at half-maximal effect; % is scaled to controls: 0 for no effect and ±100 for the full control effect; nearly all actives have a fitted effect of over 60% in size
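Compounds (qHTS titration) were added to PC12 cells expressing an ecdysone-driven HTT exon 1 Q103–GFP fusion after induction with 100 nM tebufenozide. Aggregate formation was measured as GFP objects in cell lysates.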
TRb-SRC2 inh: TRbeta-SRC2 interaction inhibition | Potency, µM (highest dose often 106 µM), for inactives: top-dose activity change, negative = inhibition, most hits filed as inhibitors | actives 0.065% (n = 280,000) | TRbeta-SRC2 peptide binding, fluorescence polarization; receptor liganded with 1 µM T3 | P10828 | AID 1469;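 also: potency is read from the fitted curve at half-maximal effect; plate controls were bound peptide for no effect and peptide without receptor for full effect; nearly all actives have a fitted effect of over 50% in size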
Target sequence (P10828 whole entry, looked up): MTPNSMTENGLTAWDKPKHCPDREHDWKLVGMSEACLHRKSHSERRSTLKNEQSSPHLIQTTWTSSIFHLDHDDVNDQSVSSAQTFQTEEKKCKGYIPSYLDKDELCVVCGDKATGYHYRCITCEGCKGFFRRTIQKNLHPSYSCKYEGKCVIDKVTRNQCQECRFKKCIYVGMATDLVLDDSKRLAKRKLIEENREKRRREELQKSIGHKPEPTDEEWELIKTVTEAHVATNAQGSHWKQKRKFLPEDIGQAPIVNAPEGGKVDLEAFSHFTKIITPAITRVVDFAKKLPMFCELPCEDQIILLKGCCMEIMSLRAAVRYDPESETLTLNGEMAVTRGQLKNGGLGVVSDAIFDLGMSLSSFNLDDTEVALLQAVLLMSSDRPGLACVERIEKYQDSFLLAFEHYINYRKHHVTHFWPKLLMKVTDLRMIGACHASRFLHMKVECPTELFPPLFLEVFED
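Polarization signal, normalized between peptide-alone and full complex controls, measured compound effects on T3-liganded human TRb LBD (0.6 uM) binding 20 nM Texas Red SRC2 peptide after 5 hr.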
FBPA coupling cs: inhibits coupling enzyme system, counter-screen for aldolase hits; coupling enzyme system counterscreen, AmpLite Red fluorescence; activity change, negative = inhibition, % at 58.2 µM, hits read low; actives 0.67% (n = 290,000); in the data active = activity change below about -30%; also: % is scaled to controls: 0 for no effect and ±100 for the full control effect
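Final compound at 57.5 uM, incubated 10 min at RT with coupling enzyme reagent (glyceraldehyde-3-phosphate), then 20 min with substrate and AmpLite Red detection. Fluorescence read at 525/598 nm; tests interference with the coupling assay, not aldolase inhibition.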
JMJD2E inh: inhibitors of human JMJD2E histone demethylase | B2RXH2 | JMJD2E catalytic domain, FDH-coupled NADH fluorescence (FDH is formaldehyde dehydrogenase) | Potency, µM (titrated, usually from 57.1 µM), for inactives: top-dose activity change, negative = inhibition, actives largely listed as inhibitors | actives 1.6% (n = 230,000); active = well fitted inhibition curve with a large enough effect, not every such curve was filed as active; inconclusive = small, poorly fitted or top-dose-only effect, or another doubt; inactive = no such curve, though single readings can be large or run the other way;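 also: potency is read from the fitted curve at half-maximal effect; 0% = wells with enzyme and -100% = buffer wells without enzyme; nearly all actives have a fitted effect of over 50% in size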
TexasRed fluor: counter-screen for TRb-SRC2 inhibitors: fluorescence interference. Potency, µM (highest dose often 106 µM), without a hit: at the top dose fluorescence change, negative = quenching. TRb/SRC2 Texas Red total fluorescence interference. AID 1479. actives 0.29% (n = 280,000); active = well fitted curve in either direction with a large enough effect; inconclusive = small, poorly fitted or top-dose-only effect; also: potency is read from the fitted curve at half-maximal effect; % is scaled to controls: 0 for no effect and ±100 for the full control effect
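Human TRb ligand-binding domain at 0.6 uM with 20 nM Texas Red SRC2 peptide in Tris buffer containing 1 uM T3 and 5% DMSO, incubated with compound 5 h at ambient temperature. Total fluorescence (555/632 nm) calculated as parallel + 2 × perpendicular.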
Starred values were filed as active, the others as inactive; ? = inconclusive; . = not tested or not shown; ! = not active in a repeat; [ ] = remark or other dose. Hits are enriched below; roughly 2% of the tested compounds scored in any of these assays. Unless noted, calls follow the shape of the dose curve; as a rule, active = well fitted curve in the direction sought with a large enough effect; inconclusive = small, poorly fitted or top-dose-only effect, or another doubt; inactive = no such curve, though single readings can be large; an effect the other way counts as inactive or inconclusive.

SMILES	HTT cytoprotect	HTT aggregate	TRb-SRC2 inh	FBPA coupling cs	JMJD2E inh	TexasRed fluor
Cc1ccc(N2C(=O)CSC23C(=O)N(CC(=O)Nc2ccccc2F)c2ccccc23)cc1C (centres undefined)	.	.	2%	.	.	-3%
CCn1c2ccccc2c2cnc(N=CN(C)C)c(C#N)c21	-73%	8.9µM*	-6%	0	?	-2%
Cc1ccc(-n2nnnc2Sc2ccc(S(=O)(=O)NCCN(C)C)cc2[N+](=O)[O-])cc1	-52%[10 µM]	22µM*	-1%[53 µM]	-3	1%	-2%[53 µM]
C=Cc1ccc(CSc2nnc(C)n3c2cc2occc23)cc1	.	.	-1%	.	.	-1%
CCCn1c(CN2CCN(c3cccc(Cl)c3)CC2)nc2c1c(=O)n(C)c(=O)n2C	-128%	5.6µM*	-5%	-1	-1%	-3%
CC(=O)Nc1ccc(CN2CCc3c([nH]c4ccccc34)C2c2ccccn2)cc1 (centres undefined)	-8%[10 µM]	?	14%[53 µM]	-9	25µM*	-2%[53 µM]
Cc1ccc(-c2cn3c(n2)sc2cc(C(=O)NCCCN4CCCCC4)ccc23)cc1	.	.	-3%	.	.	-8%
Cc1cc(=O)oc2cc(O)ccc12	5.6µM*	8%[20.6 µM]	3%[53 µM]	-5	?	0%[53 µM]
CC(=O)OCOC(=O)CNc1ccccc1OCCOc1ccccc1NCC(=O)OCOC(C)=O	.	.	-1%	0	.	?
CC1(C)Cc2c(sc3c2c(=N)n(Cc2ccco2)c(=O)n3Cc2ccccc2)CO1	-25%	?	-8%	-2	-8%	0%
O=C(CSCc1ccc(C(=O)O)cc1)Nc1ccccc1	?	29%[9.22 µM]	2%[53 µM]	3	3%	-2%[53 µM]
Cc1ccc(Nc2nc3nonc3[nH]c2=O)cc1Cl	-122%	22µM*	-13%	1	-2%	-1%
CCCN1CCc2c(sc(NC(=S)NC(=O)c3ccccc3)c2C#N)C1	-87%	-10%	-2%	1	?	-4%
CCCCCCc1cc2cc(-c3nnc(-c4cc(OC)c(OC)c(OC)c4)o3)c(=O)oc2cc1O	-4%[10 µM]	2.8µM*	-3%	-3	-6%	-4%
COC(=O)C1=C(C(=O)OC)[C@@H]2N(C)c3ccccc3[C@@]23C[C@@H](C(=O)OC)N(S(=O)(=O)c2c(C)noc2C)C3=N1	?	.	6%[11.2 µM]	0	-3%[11.4 µM]	0%[11.2 µM]
COC(=O)c1sc2cccc(F)c2c1S(=O)(=O)Nc1cc(C)c(Cl)cc1OC	.	.	-4%	.	.	0%
CCn1c(=O)c(=O)[nH]c2cc(C(=O)N3CCN(c4ccccc4F)CC3)ccc21	21%[10 µM]	-17%	14%	-4	-9%	45µM*[fluorescent]
C[Si](C)(Cl)[Si](C)(C)Cl	.	.	0%[201 µM]	.	.	-1%[201 µM]
CCc1ccc(CN(Cc2ccco2)C(=O)c2cc(-c3ccc(Cl)cc3)on2)cc1	.	.	-1%	.	.	1%
O=C(CSc1ncnc2scc(-c3ccc(Cl)cc3)c12)NCc1ccc2c(c1)OCO2	28%[10 µM]	-7%	2%	-33*	7%	-1%
Nc1ccc(S(N)(=O)=O)cc1N	-9%[10 µM]	-27%[9.22 µM]	3%	-28	7.9µM*	-1%
O=C(O)c1cccc(S(=O)(=O)Nc2ccc([N+](=O)[O-])cc2O)c1	1%[10 µM]	-14%[9.22 µM]	3%	10	?	-3%
Cc1cc(/C=C(/C#N)c2nc3ccccc3[nH]2)c(C)n1-c1cc(C(=O)O)cc(C(=O)O)c1	-53%	10%	0%	-4	22µM*	-9%
O=S(=O)(c1ccc2c(c1)OCCO2)N1CCC(n2nnc3cc(C(F)(F)F)ccc32)CC1	-14%[10 µM]	10µM*	-9%	-5	-4%	-1%
CN(C)/C=N/NC(=O)c1ccccc1	4%[10 µM]	-1%	-7%	-1	?	-2%
SMILES	HTT cytoprotect	HTT aggregate	TRb-SRC2 inh	FBPA coupling cs	JMJD2E inh	TexasRed fluor
COc1cccc(-c2nnc3sc(C4CCCCC4)nn23)c1	?	2µM*	-1%	18	-2%	-1%
c1ccc(CN2CCC(Nc3ncnc4sccc34)CC2)cc1	-33%	10µM*	5%	0	1%	1%
COc1ccc(OC)c(NC(=O)Cn2c(=O)n(-c3cccc(C)c3)c(=O)c3c2c2cc(C)ccc2n3C)c1	.	.	-2%	.	.	-1%
CCOc1ccc(-n2c(=O)c3c(C)c(C)sc3n(Cc3cc(=O)n4cc(Cl)ccc4n3)c2=O)cc1	.	.	11%	.	.	-17%
Cc1cccc2sc(NC(=O)CN(C)S(=O)(=O)c3ccc(Br)s3)nc12	-3%	?	-14%	3	4%	1%
Cc1ccc(CNC(=O)CSc2ncc(S(=O)(=O)c3ccc(Br)cc3)c(=O)[nH]2)cc1	.	.	-27%[53 µM]	.	.	0.4µM*[quencher]
CC[n+]1ccccc1/C=C/c1ccc(N(C)C)cc1	-79%	2.8µM*	6%	0	-13%	4%
N#Cc1c2ccc(OCC(N)=O)cc2n2ccccc12	-51%	-2%	-8%	-37*	?	-9%
O=[N+]([O-])c1ccc(/C=N/NC2=NS(=O)(=O)c3ccccc32)cc1	.	17%	3%	-1	-3%	-2%
Cc1[nH][nH]c(=O)c1C(c1ccc(-c2ccc(F)cc2)o1)c1c(C)[nH][nH]c1=O	-3%[10 µM]	21%[9.22 µM]	?	-37*	31%	-6%
Cc1cccc(-n2cnc3cc(C(=O)NCc4ccccc4Cl)ccc32)c1	.	.	2%	.	.	-3%
O=C(O)CSc1cc(NS(=O)(=O)c2cccc([N+](=O)[O-])c2)c2ccccc2c1O	-31%[10 µM]	-12%[9.22 µM]	-13%	-40*	?	-5%
CCN(CC)c1ccc(NC(=O)C2CCN(S(=O)(=O)c3cnc[nH]3)CC2)c(C)c1	.	.	-1%	.	.	-1%
CCN1CCN(C(=O)c2ccc(CSc3ccc(C)cc3)cc2)CC1	15%	-26%	13%	3	4%	0%
N#CC1=C(SCC(=O)Nc2cccc3cccnc23)NC(=O)C(C#N)C12CCCCC2 (centres undefined)	-28%[0.074 µM]	-33%	-4%	-36*	-8%	-4%
COc1ccc(-c2csc3ncnc(NCCN4CCOCC4)c23)cc1	-26%	13µM*	-1%	-1	4%	0%
Cc1nn(Cc2ccc(Cl)cc2Cl)c(C)c1NC(=O)CCl	-5%[10 µM]	3.5µM*	-6%	-1	-1%	-7%
C=C(C)OC(C)=O	0%	.	1%	.	.	-2%

Source: PubChem BioAssay (National Center for Advancing Translational Sciences (NCATS))
